For test [1] the following is noted: Ebola virus entry assay, green fluorescence channel.
For test [2] the following is noted: Ebola virus entry assay, blue channel fluorescence.
For test [3] the following is noted: Ebola virus entry assay, green fluorescence channel. This is another data set of the same source.
For test [4] the following is noted: Ebola virus entry assay, ratio channel readout.
The conditions of test [5]: Ebola virus entry assay, blue channel fluorescence. The source holds these as a separate data set.
The conditions of test [6]: Ebola virus entry assay, ratio channel.
For test [7] the following is noted: Ebola virus entry assay, green channel fluorescence.
The conditions of test [8]: Ebola virus entry assay, blue channel fluorescence. This is another data set of the same source.
The conditions of test [9]: Ebola virus entry assay, reporter ratio channel; AC50: Channel type: primary unless noted; outcome: Channel type: primary unless noted.
For test [10] the following is noted: Ebola virus entry assay, blue channel (ratio component).

Structures are written as SMILES. Unmarked numbers belong to inactive results. For part of these data: Measured potencies and affinities stand elsewhere. The source made the active and inactive calls.
For efficacy in this document: 0% is about no effect.

One may read the AC50 as the concentration giving half of the maximal activity seen. For `CN(C/C=C/C#CC(C)(C)C)Cc1cccc2ccccc12`, in [1], the efficacy is -24.6%. The compound was called inactive in [2], in [3], in test [4], in [6], in test [7] and in test [8]. The AC50 in test [5] was 28.2 µM (active); in test [9], 35.5 µM (active).
For the compound `CCCN1C[C@H](CSC)C[C@@H]2c3cccc4[nH]cc(c34)C[C@H]21`, in test [1], the efficacy is 14.5%. The compound was called inactive in test [2], in test [3], in test [4], in test [7] and in test [8]. For the same compound, the values for the AC50 in test [5], in test [6] and in [9] were 11.2 µM (active), 7.94 µM (active) and 7.94 µM (active), respectively.
`NS(=O)(=O)c1cc2c(cc1C(F)(F)F)NCNS2(=O)=O`: the efficacy in test [1] is -34.5%. Further, the compound was classed as inactive in test [2], in [3], in test [4], in test [5], in [6] and in [7]. Besides, the call in [8], in [9] and in test [10] was inactive.
As for `N[C@@H](C(=O)N[C@@H]1C(=O)N2C(C(=O)O)=C(Cl)CS[C@H]12)c1ccccc1`, the efficacy in test [1] is 26%. Further, the call in [2], in test [3], in test [4], in [5], in test [6] and in test [7] was inactive. Further, the compound was called inactive in test [8], in test [9] and in [10].
Regarding `C[C@](N)(Cc1ccc(O)c(O)c1)C(=O)O`, in [1], the efficacy is 20.7%. The result in test [2], in [3], in test [4], in [7] and in test [8] was inactive. The AC50 in test [5] was 15.8 µM (active); in [6], 22.4 µM (active); in [9], 22.4 µM (active).
For the compound `O=C(c1ccccc1)c1ccc2n1CCC2C(=O)O` (centres undefined), the efficacy in test [1] was 22%. In addition, the call in [2], in test [3], in test [4], in test [5], in test [6] and in [7] was inactive. Moreover, the outcome in test [8], in [9] and in test [10] was inactive.
`CC(C)NCC(O)c1ccc(O)c(O)c1` (centres undefined): in [1], the efficacy was -9.56%. Further, the call in test [2], in [3], in test [4], in test [5], in test [6] and in test [7] was inactive. Moreover, the outcome in [8], in [9] and in test [10] was inactive.
On to `N[C@@H](Cc1cc(I)c(Oc2cc(I)c(O)c(I)c2)c(I)c1)C(=O)O`, for which the efficacy in test [1] was -10%. The result in test [2], in test [3], in [4], in test [5], in [6] and in test [7] was inactive. Further, the result in [8], in test [9] and in test [10] was inactive.
Turning to `COc1ccc2nc(S(=O)Cc3ncc(C)c(OC)c3C)[nH]c2c1` (centres undefined), in test [1], the efficacy was 22.2%. The compound was classed as inactive in test [2], in test [3], in test [4], in test [5], in test [6] and in test [7]. The compound was classed as inactive in test [8], in test [9] and in test [10].
Consider `CC(C)(O)c1ccccc1CC[C@@H](SCC1(CC(=O)O)CC1)c1cccc(/C=C/c2ccc3ccc(Cl)cc3n2)c1`, for which the efficacy in [1] was 12.9%. Also, the result in test [2], in test [3], in [4], in [5], in test [6] and in test [7] was inactive. The compound was classed as inactive in [8], in test [9] and in test [10].
Consider `O=C1CC[C@@]2(O)[C@H]3Cc4ccc(O)c5c4[C@@]2(CCN3CC2CC2)[C@H]1O5`, for which the efficacy in test [1] was -27.7%. For the same compound, the result in test [2], in test [3], in [4], in test [5], in test [6] and in test [7] was inactive. Also, the outcome in test [8], in test [9] and in [10] was inactive.
Turning to `CCCCNc1ccc(C(=O)OCCOCCOCCOCCOCCOCCOCCOCCOCCOC)cc1`, the efficacy in [1] was 14%. Moreover, the result in test [2], in test [3], in test [4], in test [5], in test [6] and in test [7] was inactive. Moreover, the outcome in test [8], in test [9] and in [10] was inactive.
With `CC(C)C(=O)Nc1ccc([N+](=O)[O-])c(C(F)(F)F)c1`, the efficacy in test [1] is -18.2%. Moreover, the compound was classed as inactive in [2], in [3], in test [4], in test [5], in test [6] and in [7]. The compound was called inactive in test [8], in test [9] and in test [10].
Consider `NC1[C@H]2CN(c3nc4c(cc3F)c(=O)c(C(=O)O)cn4-c3ccc(F)cc3F)C[C@@H]12` (some centres undefined), for which the efficacy in test [1] is -13.1%. In addition, the compound was classed as inactive in test [2], in test [3], in test [4], in test [5], in [6] and in test [7]. For the same compound, the result in test [8] and in test [9] was inactive.
For `Cn1cnc([N+](=O)[O-])c1Sc1ncnc2nc[nH]c12`, the efficacy in [1] is 14.5%. The call in test [2], in [3], in [4], in test [5], in test [6] and in [7] was inactive. The compound was called inactive in test [8], in test [9] and in [10].
Consider `Nc1nc(=S)c2[nH]cnc2[nH]1`, for which, in test [1], the efficacy is -27.5%. For the same compound, the outcome in [2], in test [3], in test [4], in test [5], in test [6] and in test [7] was inactive. The result in [8], in test [9] and in test [10] was inactive.
Take `O=C1[C@H](CC[C@H](O)c2ccc(F)cc2)[C@@H](c2ccc(O)cc2)N1c1ccc(F)cc1`: in test [1], the efficacy was -26.4%. Also, the result in test [2], in [3], in test [4], in test [6], in test [7] and in [8] was inactive. Besides, the concentration at half-maximal activity (AC50) in [5] and in test [9] was 28.2 µM (active) each time.
On to `CCc1nc(N)nc(N)c1-c1ccc(Cl)cc1`, for which the efficacy in [1] is 26.9%. Further, the compound was classed as inactive in test [2], in test [3], in test [4], in test [6], in test [7] and in test [8]. Besides, the AC50 in test [5] and in test [9] was 39.8 µM (active) in each case.
On to `NS(=O)(=O)Cc1noc2ccccc12`, for which the efficacy in [1] was -13.2%. Moreover, the outcome in test [2], in test [3], in [4], in test [5], in [6] and in [7] was inactive. Moreover, the outcome in [8], in [9] and in test [10] was inactive.
For `CC(=O)O[C@]1(C(C)=O)CC[C@H]2[C@@H]3C=C(C)C4=CC(=O)CC[C@]4(C)[C@H]3CC[C@@]21C`, the efficacy in test [1] is 20%. Also, the result in [2], in [3], in [4], in [5], in test [6] and in test [7] was inactive. Also, the compound was called inactive in test [8], in [9] and in [10].
Consider `CCOc1ccccc1OCCN[C@H](C)Cc1ccc(OC)c(S(N)(=O)=O)c1`, for which, in test [1], the efficacy is -10.5%. The outcome in test [2], in test [3], in [4], in test [5], in test [6] and in test [7] was inactive. For the same compound, the compound was classed as inactive in [8], in test [9] and in [10].

Values taken from PubChem BioAssay (NCATS).
